Experimental data as given in PubChem BioAssay.
Active and inactive are the calls of the source.

Experiments:
[1] = test system: Human papillomavirus type 1a protein E7 (residues 44-93); assay: HPV1a E7 fragment binders on microarrays, primary screen, biochemical, small-molecule microarray, residues 44-93, 635 nm fluorescence (AID 1108); details: small-molecule microarray binding, fluorescence 635 nm; higher = more signal;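 note: E7 fragment applied at 1 µg/mL in TBST for 1 h at 4 C; score combines spot fluorescence with its signal to noise ratio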
[2] = modulators of HCV replicon luciferase signal, primary screen, HCV replication inhibitor project, Huh7 cells, luciferase reporter (AID 1109); details: 48 h, higher = more signal;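 note: huh7 hepatoma cells harbouring a luciferase neomycin HCV replicon reporter; luciferase luminescence as measure of HCV replicon replication; test concentration not given here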
[3] = biological target: Left-right determination factor 2 (Homo sapiens) (UniProt O00292); assay: LEFTY2 binders on small-molecule microarrays, primary screen, biochemical, small-molecule microarray, 635 nm fluorescence scan (AID 1110); details: LEFTY2 binding, higher = more signal
Left-right determination factor 2 (Homo sapiens), sequence (O00292 whole entry, looked up): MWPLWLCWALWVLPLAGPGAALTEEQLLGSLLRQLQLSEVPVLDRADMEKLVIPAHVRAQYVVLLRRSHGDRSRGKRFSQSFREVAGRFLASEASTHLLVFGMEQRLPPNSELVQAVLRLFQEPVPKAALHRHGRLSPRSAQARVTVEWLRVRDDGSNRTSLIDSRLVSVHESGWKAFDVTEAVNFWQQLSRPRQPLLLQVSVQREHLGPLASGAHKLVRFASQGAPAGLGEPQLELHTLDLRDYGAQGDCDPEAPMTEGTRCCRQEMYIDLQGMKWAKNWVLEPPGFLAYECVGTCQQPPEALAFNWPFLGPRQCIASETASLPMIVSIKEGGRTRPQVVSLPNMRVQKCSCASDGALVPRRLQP

[4] = biological target: Calmodulin-1 (Homo sapiens) (UniProt P0DP23); assay: CALM1 binders on microarrays, EGTA buffer, profiling panel, biochemical, small-molecule microarray, Cy5-labelled CALM1 (AID 1111); details: Cy5-CALM1 binding fluorescence, higher = more signal;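 note: labelled calmodulin applied in Tris saline Tween buffer holding calcium plus EGTA and DTT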
[5] = biological target: Calmodulin-1 (Homo sapiens) (UniProt P0DP23); assay: calcium-bound CALM1 binders on microarrays, profiling panel, artefact control for SMM control-protein annotation, biochemical, small-molecule microarray, Cy5-labelled CALM1, plus calcium (AID 1112); details: Cy5-CALM1 binding fluorescence, higher = more signal;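 note: score merges spot fluorescence with signal to noise from triplicate slides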
[6] = small-molecule microarray binders of probe aWnt5a, primary screen, biochemical, biotinylated probe, 635/667 nm fluorescence (AID 1113); details: higher = more signal;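 note: score merges 667 nm fluorescence intensity with signal-to-noise per printed feature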
[7] = small-molecule microarray binders of probe aShh, primary screen, biochemical, biotinylated probe, 635/667 nm fluorescence (AID 1114); details: higher = more signal;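 note: probe is biotin-labelled aShh protein from a stem cell growth factor screen; measures binding of labelled protein to compounds printed on the slide; score merges feature fluorescence at 667 nm with signal-to-noise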
[8] = small-molecule microarray binders of probe aNog, primary screen, biochemical, biotinylated probe, 635/667 nm fluorescence (AID 1115); details: higher = more signal;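 note: probe is biotinylated aNog protein used at 0.15 µg/mL for 1 h at 4 C; z-score combines 667 nm fluorescence of each spot with its signal to noise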
[9] = biological target: Torsin-1A-interacting protein 1 (Homo sapiens) (UniProt Q5JTV8); assay: LAP1 binders from COS7 cell lysate, primary screen, small-molecule microarray, 635/667 nm fluorescence (AID 1116); details: COS7-hLAP1 lysate binding, 635 nm fluorescence, higher = more signal
Torsin-1A-interacting protein 1 (Homo sapiens), sequence (Q5JTV8 whole entry, looked up): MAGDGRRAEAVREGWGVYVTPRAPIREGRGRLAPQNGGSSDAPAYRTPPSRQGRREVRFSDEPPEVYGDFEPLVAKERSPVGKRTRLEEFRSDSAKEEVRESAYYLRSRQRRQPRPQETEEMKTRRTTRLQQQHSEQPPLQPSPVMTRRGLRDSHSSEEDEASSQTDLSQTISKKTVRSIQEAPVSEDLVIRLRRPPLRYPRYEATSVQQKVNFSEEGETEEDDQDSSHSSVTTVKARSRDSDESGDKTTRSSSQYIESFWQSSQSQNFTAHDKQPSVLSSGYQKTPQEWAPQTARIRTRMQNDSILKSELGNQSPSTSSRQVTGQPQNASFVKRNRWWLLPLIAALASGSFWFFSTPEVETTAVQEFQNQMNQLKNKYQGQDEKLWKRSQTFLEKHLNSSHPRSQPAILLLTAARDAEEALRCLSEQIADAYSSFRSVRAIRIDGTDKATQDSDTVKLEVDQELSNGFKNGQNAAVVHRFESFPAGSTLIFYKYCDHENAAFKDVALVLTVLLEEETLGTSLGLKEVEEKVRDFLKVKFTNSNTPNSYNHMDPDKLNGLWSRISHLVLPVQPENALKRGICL

[10] = biological target: Alpha-bungarotoxin (Bungarus multicinctus) (UniProt P60615); assay: alpha-bungarotoxin binders on microarray, profiling panel, artefact control for SMM control protein annotation, biochemical, small-molecule microarray, Alexa647 label, 635/667 nm fluorescence (AID 1117); details: alpha-BTX-A647 binding fluorescence, higher = more signal
Alpha-bungarotoxin (Bungarus multicinctus), sequence (P60615 whole entry, looked up): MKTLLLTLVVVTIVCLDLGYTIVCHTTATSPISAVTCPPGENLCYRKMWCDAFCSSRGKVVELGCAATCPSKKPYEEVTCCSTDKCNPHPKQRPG

[11] = biological target: Albumin (Bos taurus) (UniProt P02769); assay: bovine serum albumin binders on microarray, profiling panel, artefact control for SMM control protein annotation, biochemical, small-molecule microarray, Alexa647 label, 635/667 nm fluorescence (AID 1118); details: BSA-A647 binding, fluorescence 635 nm, higher = more signal;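 note: score merges 667 nm emission intensity and signal-to-noise per printed compound spot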
Albumin (Bos taurus), sequence (P02769 whole entry, looked up): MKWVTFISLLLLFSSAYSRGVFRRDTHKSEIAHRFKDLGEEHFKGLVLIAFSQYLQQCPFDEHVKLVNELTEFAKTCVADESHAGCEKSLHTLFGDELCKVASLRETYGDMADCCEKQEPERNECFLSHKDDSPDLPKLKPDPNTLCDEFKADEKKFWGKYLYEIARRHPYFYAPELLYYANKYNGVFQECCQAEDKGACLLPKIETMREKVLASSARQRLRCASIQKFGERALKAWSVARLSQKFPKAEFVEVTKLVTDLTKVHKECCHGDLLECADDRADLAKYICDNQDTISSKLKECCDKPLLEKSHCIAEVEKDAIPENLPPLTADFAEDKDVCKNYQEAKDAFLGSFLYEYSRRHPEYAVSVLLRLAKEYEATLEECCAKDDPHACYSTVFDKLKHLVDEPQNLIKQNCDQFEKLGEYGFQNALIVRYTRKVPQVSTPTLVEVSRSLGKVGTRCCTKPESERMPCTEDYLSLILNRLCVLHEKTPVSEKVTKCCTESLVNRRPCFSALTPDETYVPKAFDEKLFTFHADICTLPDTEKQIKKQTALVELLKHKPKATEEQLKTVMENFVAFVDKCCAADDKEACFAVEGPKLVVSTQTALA

[12] = small-molecule microarray binders of probe aXIP, primary screen, biochemical, NeuroSMM set, 635/667 nm fluorescence (AID 1119); details: higher = more signal, called active from +8 up or from −8 down;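 note: probe is the protein aXip251-270 applied at 1 µg/mL to compound-printed slides; binding of probe to printed compounds measured as 667 nm fluorescence plus signal to noise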
[13] = small-molecule binders of probe aNOTCH3, primary screen, biochemical, small-molecule microarray, 635/667 nm fluorescence (AID 1120); details: higher = more signal;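 note: probe is a biotin-tagged antibody raised against NOTCH3 rather than NOTCH3 protein; score merges spot fluorescence near 667 nm with spot signal to noise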
[14] = small-molecule binders of probe aNOTCH2, primary screen, biochemical, small-molecule microarray, 635/667 nm fluorescence (AID 1121); details: higher = more signal;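 note: score merges feature fluorescence read at 667 nm with its signal to noise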
[15] = biological target: Carbonic anhydrase 2 (Homo sapiens) (UniProt P00918); assay: CAII small-molecule binders, profiling panel, biochemical, small-molecule microarray, Alexa647-labelled CAII (AID 1122); details: CAII-A647 binding fluorescence, higher = more signal
[16] = COS7 lysate on small-molecule microarray, probe aHis, 635 nm (AID 1123); details: COS7 cell lysate, fluorescence, higher = more signal;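 note: z-score combines 667nm fluorescence intensity with signal-to-noise per printed compound spot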
[17] = compound binding in COS7 lysate, probe aLAP1, primary screen, cell lysate, small-molecule microarray (AID 1124); details: probe aLAP1, fluorescence, higher = more signal;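 note: lysate comes from COS7 cells expressing LAP1 and is applied at 0.3 µg/mL; score merges spot fluorescence near 667 nm with signal-to-noise over triplicate slides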
[18] = test system: Sam68 (KHDRBS1); assay: Sam68 small-molecule binders, primary screen, biochemical, small-molecule microarray, 635 nm fluorescence (AID 1125); details: small-molecule microarray binding, higher = more signal;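 note: score merges 667 nm channel intensity with signal to noise over triplicate slides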
[19] = test system: Chordin-like protein 2 (CHRDL2); assay: CHRDL2 small-molecule binders, primary screen, biochemical, small-molecule microarray, 635 nm fluorescence (AID 1126); details: small-molecule microarray binding, fluorescence 635 nm; higher = more signal;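 note: printed compound slides probed with Chrdl2 protein at 4 µg/mL for 1 h at 4 C; score merges 667 nm emission intensity with signal to noise over three replicate slides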
[20] = biological target: Concanavalin-A (Canavalia ensiformis) (UniProt P02866); assay: ConA small-molecule binders, primary screen, artefact control for SMM control protein annotation, biochemical, small-molecule microarray, Alexa647 label, 635 nm (AID 1127); details: ConA-A647 binding fluorescence, higher = more signal;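 note: z combines 667 nm emission intensity with signal-to-noise across three replicate slides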
Concanavalin-A (Canavalia ensiformis), sequence (P02866 whole entry, looked up): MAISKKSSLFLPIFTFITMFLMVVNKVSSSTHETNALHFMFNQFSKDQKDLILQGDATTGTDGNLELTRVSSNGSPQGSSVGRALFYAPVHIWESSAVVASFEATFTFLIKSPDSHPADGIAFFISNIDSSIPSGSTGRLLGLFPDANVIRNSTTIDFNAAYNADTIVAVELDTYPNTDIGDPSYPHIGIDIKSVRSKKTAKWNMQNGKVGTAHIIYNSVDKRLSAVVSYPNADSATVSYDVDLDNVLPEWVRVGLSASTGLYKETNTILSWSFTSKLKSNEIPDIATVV

SMILES | composite z-score [1] | z-score [2] | composite z-score [3] | composite z-score [4] | composite z-score [5] | composite z-score [6] | composite z-score [7] | composite z-score [8] | composite z-score [9] | composite z-score [10] | composite z-score [11] | composite Z-score [12] | composite z-score [13] | composite z-score [14] | composite z-score [15] | composite z-score [16] | composite z-score [17] | composite z-score [18] | composite z-score [19] | composite z-score [20]
CC(C)N1C(=O)c2ccccc2[C@@H](C(=O)NCC(F)(F)F)[C@@H]1c1ccc(CO)cc1 | 0.124 | 0.568 | 0.0101 | -0.257 | -0.224 | -0.0334 | -0.0626 | 0.128 | 0.287 | -0.143 | -0.826 | 0.492 (inactive) | -0.1 | -0.07 | 0.587 | 0.425 | -0.282 | -0.28 | -0.474 | 0.104
CCOC(=O)C[C@H]1[C@H](OC(=O)c2ccccc2-c2ccccc2)[C@@H](NC(=O)c2ccc3ccccc3c2)c2cc(OCCCO)ccc2N1C(=O)Cc1ccc(OC)cc1 | -0.201 | -1.6 | 0.23 | 0.115 | 0.0612 | -0.0643 | 0.112 | 0.257 | -0.0261 | 0.264 | 0.227 | 0.25 (inactive) | -0.186 | -0.101 | -0.165 | 0.14 | 0.232 | -0.868 | -0.341 | -0.12
C=C(COC)C(=O)CC[C@@H](OC(C)=O)c1ccccc1OCCO | 0.0358 | -2.72 | 0.325 | -0.85 | -0.976 | -0.175 | -0.0626 | 0.493 | 1.28 | 0.0746 | -0.145 | -0.975 (inactive) | 0.183 | -0.15 | 0.675 | -0.762 | 0.583 | 0.789 | -0.0113 | -0.0386
COCCOC(=O)N1C(=O)[C@@]2(c3cc(C#CCCO)ccc31)[C@H](C(N)=O)[C@H]1C(=O)O[C@H](c3ccccc3)[C@H](c3ccccc3)N1[C@@H]2c1ccccc1OCCO | 0.99 | -2.12 | 0.432 | 1.03 | 0.114 | -0.0445 | -0.0165 | 0.135 | 1.08 | 2.08 | 0.69 | 0.689 (inactive) | 0.0727 | -0.14 | 0.552 | 1.54 | 0.45 | 1.3 | -0.0675 | 1.14
CC(C)NC(=O)[C@@]1(c2ccc([N+](=O)[O-])cc2)CC(=O)N(CC23CC4CC(CC(C4)C2)C3)[C@@H]1c1ccc(CO)cc1 | 0.939 | -2.7 | 1.03 | 1.03 | -0.0022 | 0.289 | 0.321 | 1.85 | 1.52 | 1.37 | 0.0436 | 0.655 (inactive) | 1.07 | 0.427 | 0.195 | 2.79 | 0.885 | 1.29 | 1.21 | 1.12
